Shown are actives, neighbours in structure and some others; about 4.5% of the full set was active somewhere.
697 NFkB inh: inhibitors of the PMA/ionomycin-induced NF-kB reporter in 697 B cells; 697 B-cell NF-kB luciferase reporter, 16 h; inhibition, % at 4 µM; actives 0.33% (n = 330,000); AID 435022; in the data active means inhibition above about 35%
Beta apoptosis: beta cell apoptosis inhibition. AID 435005. INS-1E cytokine-induced death, ATP luminescence, 48 h; percent of positive-control rescue, neutral wells zero. protection from apoptosis, % (test concentration not listed). actives 0.8% (n = 300,000);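 active means Every replicate reaches about 75%, or at least half do and their mean reaches it too, limit read from the data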;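 further: 0% = cytokine-treated negative control wells and 100% = positive control rescue; higher means more ATP so stronger rescue from cytokine killing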
CSC inhib: cancer stem cell inhibition | AID 2717 | cancer stem cell-like cells viability, luminescence | inhibition, % at 7.5 µM | actives 1.1% (n = 300,000); in the data active means inhibition above about 75%; tested in HMLE shEcad cells
Gli-Sufu antag: Gli-Sufu pathway antagonism; Sufu-KO-LIGHT fibroblasts, Gli luciferase reporter luminescence; inhibition, % at 5 µM; actives 0.74% (n = 340,000);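 active means inhibition above about 55%, limit read from the data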;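 further: 0% = DMSO-treated cells and 100% = wells with medium but no cells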
Mdm2 MdmX PPI: human Mdm2/MdmX binding inhibition; O15151+Q00987; SaOS-2 split-luciferase Mdm2/MdmX complementation, luminescence; inhibition, % at 8 µM; actives 3% (n = 330,000); AID 485346;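 active means inhibition of at least 50% at 8 µM in the primary screen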
Jurkat NFkB inh: inhibitors of the PMA/ionomycin-induced NF-kB reporter in Jurkat cells | PMA/ionomycin-induced NF-kB luciferase reporter, luminescence | inhibition, % at 4 µM | actives 0.53% (n = 330,000) | AID 435003; in the data active means inhibition above about 50%
Mdm2 MdmX conf: confirmation of human Mdm2/MdmX interaction inhibitors; shares compounds with Mdm2 MdmX PPI; Mdm2-MdmX binding, luminescent assay; inhibition, % at 8 µM; actives 55% (n = 10,000); AID 489028; in the data active means inhibition above about 40%
Full FLuc ctr: counter-screen for Mdm2/MdmX inhibitors: full-length luciferase. actives 77% (n = 6,200). SaOS-2 full-length luciferase counterscreen, luminescence. shares compounds with Mdm2 MdmX PPI. inhibition, % at 8 µM;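 active means mean inhibition at 8 µM reaching about 37%, which flags the compound as non-specific, limit read from the data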;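 further: p53-null SaOS-2 cells with luciferase driven by a doxycycline-inducible promoter; compound on cells about two nights before reading with doxycycline added after day one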
The depositor's hits bear a star; · = no result shown; ! = a repeat was not active.

SMILES	697 NFkB inh	Beta apoptosis	CSC inhib	Gli-Sufu antag	Mdm2 MdmX PPI	Jurkat NFkB inh	Mdm2 MdmX conf	Full FLuc ctr
CCc1cccc(CC)c1C(OC(C)=O)c1cccnc1 (stereo not given)	0	-3	0	5	-12	-7	·	·
O=C(CSc1nc2ccccc2[nH]1)Nc1nc(-c2cccc(Br)c2)cs1	-12	-4	-11	-7	-13	0	·	·
CC(Oc1ccccc1)C(=O)Nc1nc(-c2ccncc2)cs1 (stereo not given)	4	-3	·	0	26	14	·	·
COC(=O)C1=C(C)N(Cc2ccccc2)C(=NCc2cccc(C(F)(F)F)c2)N[C@H]1c1cccc(C(F)(F)F)c1	9	99*	·	-8	100*	3	100*	49*
O=C(c1cccc(COc2cccc3ccccc23)c1)N1CCCC1	-115	-5	17	-42	50*	-17	24	·
CC1CC(C)CN(S(=O)(=O)N2CCC(C(=O)NCCc3ccccc3)CC2)C1 (stereo not given)	-7	-5	4	7	1	3	·	·
O=C(Oc1cccc2c(O)cccc12)c1ccco1	·	·	·	-3	·	·	·	·
O=C(Nc1ccnn1C1CCN(C(=O)c2cccc(Cl)c2)CC1)C1CCOC1 (stereo not given)	5	-6	11	-8	4	-11	·	·
CC1CCCCN1C(=O)c1cccc(NC2=C(Cl)C(=O)N(Cc3ccccc3)C2=O)c1 (stereo not given)	22	-8	4	2	76*	-3	28	·
Oc1c(C(Nc2nc3ccccc3s2)c2ccco2)ccc2cccnc12 (stereo not given)	-133	103*	120*	43	61*	-5	85*	42*
O=c1c2ccccc2[nH]c(=S)n1CCCN1CCN(c2ccccc2)CC1	-182	0	24	17	80*	-19	43*	63*
CC1(C)SC(=S)N(/N=C/c2ccc(O)cc2)C1N(O)C(=O)Nc1ccc([N+](=O)[O-])cc1 (stereo not given)	-20	0	7	2	18	11	·	·
COc1cccc(OC)c1C(=O)NCCOc1cc(C)cc(C)c1	10	-1	-3	-17	18	-3	·	·
O=C(NCCc1cccnc1)C1CCC(=O)N(Cc2ccc(Cl)cc2)C1 (stereo not given)	-8	·	·	3	21	11	·	·
COc1cccc(CNC(=O)Cn2ccc3cc(S(=O)(=O)N4CCCCCC4)ccc32)c1	-7	0	-5	0	4	-7	·	·
CSc1nc(N(C)NC(=O)c2ccccc2)c2ccccc2n1	9	13	·	-4	56*	49	52*	69*
O=C1c2ccc([N+](=O)[O-])cc2C(=O)N1Cc1cccnc1	12	-3	-5	-1	1	-4	·	·
CC(C)(C)c1ccc(OCC(=O)N/N=C/c2cc(Br)ccc2OC(=O)c2ccco2)cc1	21	4	101*	-10	82*	-2	79*	27
O=C(c1cccc(Br)c1)N1CCN(S(=O)(=O)N2CCCCC2)CC1	-16	·	·	17	-13	19	·	·
O=C(Nc1ccccc1-c1nc2ccccc2s1)c1ccc(Br)o1	9	-1	8	-10	60*	0	6	·
O=C(CCl)N1N=C(c2ccco2)CC1c1ccco1 (stereo not given)	12	·	8	·	97*	8	49*	31
CC(C)(C)OC(=O)[C@H](Cc1ccccc1)NC(=O)c1[nH]cnc1C(=O)Nc1ccc(Cl)cc1	-13	10	120*	-12	51*	13	27	·
S=C1SCN(Cc2cccnc2)CN1Cc1cccnc1	-4	·	55	28	79*	15	77*	56*
O=C(C[C@@H]1C/C=C\C[C@@H](Cc2ccc(F)cc2)C(=O)OC[C@@H](Cc2ccccc2)NC1=O)N[C@H](CO)Cc1ccccc1	0	1	7	-25	80*	-10	66*	41*
COc1ccc(NC(=O)c2cc3c(=O)n(C)c4ccccc4c3n2C)cc1OC	30	7	13	20	59*	-12	32	·
SMILES	697 NFkB inh	Beta apoptosis	CSC inhib	Gli-Sufu antag	Mdm2 MdmX PPI	Jurkat NFkB inh	Mdm2 MdmX conf	Full FLuc ctr
COC(=O)Cc1[nH]n(-c2ccccc2)c(=O)c1C(C)=Nc1ccccc1	-8	-5	3	-4	-32	-13	·	·
C[C@@H]1CN([C@@H](C)CO)C(=O)Cc2cc(NC(=O)Nc3ccc(C(F)(F)F)cc3)ccc2O[C@@H]1CN(C)S(=O)(=O)c1ccc(Cl)cc1	19	35	132*	-1	94*	-4	53*	38*
COc1ccc(-n2nnnc2S(=O)(=O)Cc2ccc(C(=O)O)cc2)cc1	15	-28	51	11	40	-1	·	·
CCS(=O)(=O)Nc1ccc(C2=NN(C(=O)c3ccco3)C(c3ccco3)C2)cc1 (stereo not given)	-55	10	-6	-10	53*	38	74*	56*
O=C(C#Cc1ccccc1)c1cccc([N+](=O)[O-])c1	-21	·	·	13	88*	8	16	·
Cc1cc(C)c2nc(Nc3nc(-c4ccccc4)cc(=O)[nH]3)nc(C)c2c1	5	8	6	-17	71*	3	23	·
O=C(CSc1nnc(-c2cccc(F)c2)o1)N1CCCC1	1	0	-13	14	-3	-21	·	·
COc1ccc(-c2cc(C(F)F)n3ncc(C(=O)N4CCc5ccccc54)c3n2)cc1	-54	9	61	26	67*	41	56*	73*
CCOC(=O)Cn1cnc2c(nnn2-c2ccc(F)cc2)c1=O	10	-8	0	-9	24	-2	·	·
O=C(NC(NC(=S)Nc1ccccc1)C(Cl)(Cl)Cl)c1cccc(Cl)c1 (stereo not given)	3	95*	89*	4	93*	17	46*	66*
Oc1c(Cl)cc(Cl)c2cccnc12	·	·	·	-2	·	·	·	·
Cc1cccc(NC(=O)Nc2cc(C)cc(C)n2)c1	-84	-5	-11	-116	-41	-72	·	·
COc1cc(C2CC(=O)Oc3cc(C)c(Br)c(C)c32)cc(OC)c1OC (stereo not given)	4	·	·	-1	13	·	·	·
CN(C)CC(CCCCC(CN(C)C)C(=O)c1ccccc1)C(=O)c1ccccc1 (stereo not given)	-35	·	·	6	56*	-39	43*	54*
CC(C)(C)c1cc(-c2nc(N)nc(N)n2)c(O)c(C(C)(C)C)c1	21	4	126*	-18	68*	1	6	·
CC[C@@]1(C(=O)OC)N[C@H](CN(C)C(=O)Nc2ccc(OC)cc2)[C@@H]2C(=O)N(Cc3ccccc3)C(=O)[C@@H]21	-14	-5	-4	-12	6	-17	·	·

Assay outcomes from PubChem BioAssay.
